Among all 310,000 compounds or so, about 14,000 (4.5%) showed an effect of 50% or more. The effect is printed as a negative number. The list comes from a sample in which strong results are over-represented; it also holds similar structures and randomly drawn compounds.
What follows are molecules tested against human ether-à-go-go-related gene (hERG) potassium channel (human, UniProt Q12809) (assay: primary screen, population patch clamp on CHO cells stably expressing hERG; higher = less effect of the substance).
human ether-à-go-go-related gene (hERG) potassium channel, sequence (Q12809 whole entry, looked up): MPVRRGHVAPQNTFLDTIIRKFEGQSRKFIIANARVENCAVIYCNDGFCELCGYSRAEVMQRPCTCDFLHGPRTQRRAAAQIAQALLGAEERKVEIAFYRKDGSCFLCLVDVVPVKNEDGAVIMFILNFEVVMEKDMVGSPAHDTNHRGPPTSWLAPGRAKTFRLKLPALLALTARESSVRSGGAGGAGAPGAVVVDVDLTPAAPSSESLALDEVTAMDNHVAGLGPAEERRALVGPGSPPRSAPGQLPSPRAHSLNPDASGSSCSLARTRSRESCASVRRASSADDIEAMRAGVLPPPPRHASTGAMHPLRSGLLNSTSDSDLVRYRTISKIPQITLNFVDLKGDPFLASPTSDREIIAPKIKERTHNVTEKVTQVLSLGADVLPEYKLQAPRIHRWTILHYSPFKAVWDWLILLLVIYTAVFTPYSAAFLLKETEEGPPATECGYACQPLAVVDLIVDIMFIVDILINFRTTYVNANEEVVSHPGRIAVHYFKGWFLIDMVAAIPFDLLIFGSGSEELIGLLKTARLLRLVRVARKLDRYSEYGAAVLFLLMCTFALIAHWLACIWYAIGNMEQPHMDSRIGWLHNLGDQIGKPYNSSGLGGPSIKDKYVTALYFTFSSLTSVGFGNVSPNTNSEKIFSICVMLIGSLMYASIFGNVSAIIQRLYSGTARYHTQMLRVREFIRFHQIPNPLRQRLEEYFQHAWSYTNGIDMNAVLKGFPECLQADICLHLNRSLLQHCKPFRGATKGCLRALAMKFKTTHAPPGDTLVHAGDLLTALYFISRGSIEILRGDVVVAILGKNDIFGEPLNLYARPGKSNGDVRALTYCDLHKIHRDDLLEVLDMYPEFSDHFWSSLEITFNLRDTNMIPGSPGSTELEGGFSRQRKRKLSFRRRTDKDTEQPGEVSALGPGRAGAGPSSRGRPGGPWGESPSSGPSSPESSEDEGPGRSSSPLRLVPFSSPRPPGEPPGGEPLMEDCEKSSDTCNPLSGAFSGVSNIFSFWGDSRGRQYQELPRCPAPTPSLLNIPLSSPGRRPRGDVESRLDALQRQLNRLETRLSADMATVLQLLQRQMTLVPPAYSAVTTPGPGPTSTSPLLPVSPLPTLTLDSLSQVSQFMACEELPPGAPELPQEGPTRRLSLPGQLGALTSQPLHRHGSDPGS
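Further: peak tail current of the secondary pulse compared with the same well before compound.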

| SMILES | hERG current change (%, negative = inhibition) at 10uM [%] |
| --- | --- |
| COC(=O)c1ccc(CNC(=O)COC(=O)C2CC3C=CC2C3)cc1 (stereo not shown) | 11.2 |
| COc1ccc(/C=C(\NC(=O)c2ccc(Cl)cc2)C(=O)NCCCN2CCOCC2)cc1OC | 13.9 |
| COc1ccc(OC)c(S(=O)(=O)Nc2c(NC3CCCCC3)c3ccccc3oc2=O)c1 | -54.1 |
| CN1CCN(S(=O)(=O)c2cccc(C(=O)Nc3cc(C(N)=O)cc(C(N)=O)c3)c2)CC1 | 4.71 |
| Cc1ccc(S(=O)(=O)Nc2c(NC3CCCCC3)c3ccccc3oc2=O)cc1C | 2.53 |
| CCOc1ccc(CN(C)C(=O)CCNC(=O)c2ccco2)cc1 | 1.35 |
| COc1cccc(NC(=O)CSc2nc3scc(C)c3c(=O)[nH]2)c1 | 10.5 |
| CCN(CC)CCNC(=O)CNC(=S)N(CCCN1CCOCC1)Cc1cccs1 | 15.7 |
| COc1ccc(C2Nc3ccccc3C(=O)N2Cc2ccccc2)cc1CN1CCOCC1 (stereo not shown) | -63.5 |
| Cc1nn(C)c(C)c1NS(=O)(=O)c1ccccc1Cl | 4.16 |
| CCOC(=O)C1=C(COC(=O)COc2ccc(C(=O)CC)cc2)NC(=O)NC1C (stereo not shown) | -25.5 |
| C/C=C/c1cc(CN2CCN(c3ccc(OC)cc3)CC2)c(O)c(OC)c1 | -68.7 |
| COc1ccc(S(=O)(=O)NCc2cccnc2)cc1OC | 17.1 |
| CN(C)S(=O)(=O)n1cc(/C=C(\NC(=O)c2ccccc2Cl)C(=O)N2CCOCC2)c2ccccc21 | -7.07 |
| O=[N+]([O-])c1ccc(-n2nnnc2-c2ccccc2)cc1 | -21.3 |
| Cc1cc[n+](CC(=O)c2ccc(NC(=O)c3ccccc3)cc2)c2ccccc12.[Br-] | 7.1 |
| Cc1ccccc1CC1(CO)CCCN(Cc2cn[nH]c2-c2ccccc2)C1 (stereo not shown) | -23.9 |
| N#CC(c1ccc(Cl)nn1)c1c(F)cccc1Cl (stereo not shown) | 9.59 |
| Cc1ccc(C(=O)c2oc3ccccc3c2N)cc1 | -7.77 |
| CSCCC(NS(=O)(=O)c1ccc(C)cc1)C(=O)N1CCCC1 (stereo not shown) | 2 |
| COc1ccc(C(=O)Nc2ccc3c(c2)nc2n3CCSC2)cc1 | -24.7 |
| CCN1CCN(S(=O)(=O)c2ccc(Cl)c(C(=O)N(C)Cc3cccc(Cl)c3Cl)c2)CC1 | -61.3 |

| SMILES | hERG current change (%, negative = inhibition) at 10uM [%] |
| --- | --- |
| Cc1cc(N2CCOCC2)n2cc(-c3ccccc3)nc2n1 | -50.1 |
| CC(C)CCN(C(=O)CNC(=O)c1cccs1)C(C(=O)NC1CCCCC1)c1cccnc1 (stereo not shown) | -36.4 |
| Cc1cc(S(=O)(=O)Nc2ccc3ccccc3c2)c(C)s1 | -0.508 |
| CC(=O)c1cccc(NC(=O)C(C)OC(=O)CN2C(=O)NC(C)(C)C2=O)c1 (stereo not shown) | 23.8 |
| COc1ccc(NC(=O)C/C(C)=N/NC(=O)c2cccs2)c([N+](=O)[O-])c1 | -54.4 |
| O=C(c1ccc([N+](=O)[O-])o1)N(Cc1nnc(-c2ccccc2Cl)o1)C1CC1 | -20.9 |
| COc1cc2cc(C)c(SCC(=O)N3CCOCC3)nc2cc1OC | -1.12 |
| COc1ccc(CNC(=O)c2cc(-c3ccccc3O)n[nH]2)cc1 | 5.51 |
| COc1ccc(CCC(=O)c2ccc(OC)cc2)cc1 | -1.41 |
| COC(=O)Cn1c(SCc2ccccc2)nc2ccccc21 | -13.8 |
| CC12CCC3C(CC=C4CC(O)CCC43C)C1C/C(=C\c1cccc(F)c1)C2=O (stereo not shown) | 7.89 |
| OC(COc1ccc2c(c1)CCC2)CN1CCN(c2ccccc2F)CC1 (stereo not shown) | -14.6 |
| O=C(COC(=O)c1ccccc1Br)Nc1ccccc1F | -21 |
| Cc1cccc(NS(=O)(=O)c2cccc(C(=O)NCc3ccccc3CN3CCOCC3)c2)c1 | -26 |
| CN(CCc1ccccn1)C(=O)c1cccnc1Oc1ccc(Cl)cc1 | -19.5 |
| CCN1CCN(CC(=O)c2c(C)n(Cc3ccccc3)c3ccc(OC)cc23)CC1 | -41.3 |
| COC(=O)Cn1c(C)c(C(C)=O)c(C(C)=O)c1C | 14.1 |
| CC1=C(C(=O)OCC(C)C)C2(O)C(=O)c3ccccc3C2(O)N1 (stereo not shown) | 3.4 |
| O=[N+]([O-])c1ccc(Oc2ccc(S(=O)(=O)N3CCOCC3)cc2)cc1 | -63.4 |
| CCCN(C(=O)c1ccccc1Cc1ccccc1)C1CCS(=O)(=O)C1 (stereo not shown) | -0.454 |
| COc1ccc(-n2nc3c(c2NC(=O)c2cc(Br)ccc2Cl)CS(=O)C3)cc1 (stereo not shown) | -43.4 |
| CCC1CCCCN1C(=O)CSc1nnc(-c2ccco2)o1 (stereo not shown) | 4.11 |

| SMILES | hERG current change (%, negative = inhibition) at 10uM [%] |
| --- | --- |
| C=CCc1ccc(OCCCNCc2ccccc2)c(OC)c1.O=C(O)C(=O)O | -57.4 |
| CC(Oc1ccc2ccc(=O)oc2c1)C(=O)NCCCn1ccnc1 (stereo not shown) | 28.5 |
| NC(=O)C[n+]1cccc(C(N)=O)c1.[Cl-] | 12.8 |
| COc1ccc(Cl)cc1S(=O)(=O)N1CCCC(C(=O)N2CCCC2)C1 (stereo not shown) | -5.2 |
| COc1ccc(CCNC(=O)c2ccc(CN3CCC(Cc4ccccc4)CC3)cc2)cc1OC | -67.9 |
| COc1cnn(-c2ccccc2)c(=O)c1SCc1ccc(Cl)c(Cl)c1 | -21.1 |
| CSc1ncccc1C(=O)N1CCN(S(=O)(=O)c2ccc3ccccc3c2)CC1 | -34.9 |
| Cc1ccc(OCCOC(=O)c2c(-c3ccccc3)noc2C)cc1 | 7.59 |
| O=C(NCCCN1CCCCC1)C1CCCN(c2ncnc3c2nc2n3CCCCC2)C1 (stereo not shown) | 1.8 |
| CCNc1ccc(C2(O)C(=O)c3ccccc3C2=O)cc1 | 12.6 |
| CCOC(=O)C1(Cc2ccc(Cl)cc2)CCN(C(=O)CCc2cnccn2)CC1 | -50 |
| O=S(=O)(c1ccccc1)c1nc(-c2ccccc2)oc1N1CCCC1 | 8.44 |
| O=C(CCCN1C(=O)CSc2ncccc21)N1CCN(c2cccc(C(F)(F)F)c2)CC1 | -56.5 |
| CCCc1nnc(NC(=O)CN2CCN(C)CC2)s1.Cl | -1.91 |
| CCOC(=O)C1(Cc2cccc(OC)c2)CCN(CCO)CC1 | -54.3 |
| CCOc1cc(C)nc(N2CCC(C(=O)Nc3ccccc3OCC)CC2)n1 | 5.62 |
| CNC(=O)c1cc(OCC(F)(F)F)ccc1OCC(F)(F)F | -4.26 |
| CCOC(=O)N1CCN(C(=O)/C=C/c2ccc([N+](=O)[O-])cc2)CC1 | -70.6 |
| COc1ccc(CN(C)C(=O)COC(=O)c2c(C)nn(-c3ccc(F)cc3)c2Cl)cc1 | -71.1 |
| CCCc1ccc2oc(C(=O)N(C)CCn3ccnc3C)c(C)c2c1 | -61.4 |
| COc1ccc(OC)c(CN2CCN(C(=O)c3cccc4ccccc34)CC2)c1.O=C(O)C(=O)O | -2.37 |
| O=c1[nH]c(/C=C\c2ccc(O)c(O)c2)nc(O)c1[N+](=O)[O-] | 16.2 |

| SMILES | hERG current change (%, negative = inhibition) at 10uM [%] |
| --- | --- |
| Cc1ccccc1OCC(O)CN.Cl.O (stereo not shown) | -1.72 |
| COc1ccc(C(=O)Nc2ccc(Cl)cc2F)cc1S(=O)(=O)N1CCCC1 | -48.1 |
| CCN(CC)CCP(=O)(c1ccccc1)c1ccccc1 | -15.2 |
| COc1coc(C(O)CN)cc1=O (stereo not shown) | 4.57 |
| N#CC1=C(SCc2ccc(C#N)cc2)N=C(N)C(c2nc(-c3ccccc3)cs2)C12CCCCC2 (stereo not shown) | 12.3 |
| CCCCN(C(=O)NC(=O)Nc1ccccc1OC)S(C)(=O)=O | -2.42 |
| COC(=O)[C@@H]1Cc2c([nH]c3ccccc23)C(C)N1C(=O)c1ccccc1 (stereo partly shown) | 3.27 |
| CCN(CC)c1ccc(/C=N/NC(=O)Cc2cccs2)cc1 | -16.6 |
| Cc1ccc(S(=O)(=O)NCC(=O)N(CC(=O)NCc2ccco2)Cc2ccc(F)cc2)cc1 | 5.19 |
| OCCCc1nc2n(n1)C(c1ccccc1Cl)C=C(c1cccs1)N2 (stereo not shown) | -5.71 |
| Cc1ccc(-c2nnc(N3CCCCCC3)c3ccccc23)cc1 | 1 |
| O=C(NCCCN1CCCC1=O)c1cc(S(=O)(=O)N2CCOCC2)ccc1Cl | 13.9 |
| CCN(CC)CCC(C)OC(c1ccccc1)c1ccccc1.O=C(O)CC(O)(CC(=O)O)C(=O)O (stereo not shown) | -52.2 |
| O=C(Nc1cccc([N+](=O)[O-])c1)C12CC3CC(C1)CC(n1cnc([N+](=O)[O-])n1)(C3)C2 | -67.8 |
| CC(CC(=O)N(CCC1=CCCCC1)c1c(N)n(Cc2ccccc2)c(=O)[nH]c1=O)c1ccccc1 (stereo not shown) | 17.1 |
| O=C(Nc1ccc(N2CCCCC2)c(Cl)c1)c1ccc2c(c1)OCCO2 | -1.06 |
| O=C(CN1CCCC1)Nc1ccc(NC(=O)Nc2ccccc2Cl)cc1 | -21.5 |
| CCCN(CC(=O)Nc1ccccc1OC)C(=O)CCNC(=O)c1ccccc1OC | -2.16 |
| O=C(CSc1nnc(-c2ccccc2)o1)N1CCOCC1 | 6.37 |

— PMC4336329 (PLoS ONE, 2015)
